The whole screen tested about 1,200 compounds, of which about 150 (12%) were called active.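 Rule for the calls: active = ratio at least 3 SD above the weak peptide control, stable starting fluorescence, no direct agonism earlier; inactive = the rest.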 Only a sample is shown.

The target in the experiment is Mas-related G-protein coupled receptor member X1 (Homo sapiens) (UniProt Q96LB2). Put plainly: MrgX1 positive allosteric modulators, duplicate retest, confirmation, HEK293 cells, Fluo-4 calcium flux (AID 602413).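 Note: compound followed by low BAM8-22 agonist challenge near EC20.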 The following applies: MrgX1-HEK293, Fluo-4 calcium fluorescence, FDSS, at 10 µM; hits give high values. (In general: Calcium flux is commonly read through the fluorescence of an indicator in the cells.)
Mas-related G-protein coupled receptor member X1 (Homo sapiens), sequence (Q96LB2 whole entry, looked up): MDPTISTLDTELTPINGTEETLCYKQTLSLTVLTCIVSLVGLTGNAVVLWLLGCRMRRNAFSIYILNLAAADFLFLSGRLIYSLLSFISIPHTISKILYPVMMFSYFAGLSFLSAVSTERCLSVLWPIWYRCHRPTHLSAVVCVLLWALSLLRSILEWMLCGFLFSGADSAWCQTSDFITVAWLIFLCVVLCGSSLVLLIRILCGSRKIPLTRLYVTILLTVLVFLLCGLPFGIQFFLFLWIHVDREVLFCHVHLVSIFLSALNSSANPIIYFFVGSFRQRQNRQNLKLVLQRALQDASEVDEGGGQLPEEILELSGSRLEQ
For `CC(C)CNc1ncnc2c1cnn2Cc1ccc(Cl)cc1`, the activation (ratio percentage) entry was “inactive”.

Consider `NC(=O)c1c(Nc2nc3c(F)cccc3s2)sc2c1CCCC2`, for which the activation (ratio percentage) is 15.4% (active). Take `Cc1ccc(-n2cnc3ncnc(-c4ccccc4)c32)cc1`: the activation (ratio percentage) result was “inactive”. For the molecule `CC(C)CC(=O)N/C(N)=N/c1nc2ccccc2s1`, the activation (ratio percentage) result is “inactive”.

`COCCNC(=O)C1CCN(S(=O)(=O)c2ccc3c(c2)OCCO3)CC1`: the activation (ratio percentage) result is “inactive”. On to `Cc1c(C(=O)N2CCN(c3ccc(F)cc3)CC2)oc2c1C(=O)CCC2`, for which the activation (ratio percentage) entry was “inactive”. Next, `Cc1c(C(=O)N2CCCc3ccccc32)sc2nc(-c3ccccc3)cn12`: “inactive”; `COC(=O)Cn1c(O)c(N=NC(=O)OC)c2ccccc21`: “inactive”; `COc1cccc(-c2cnc(OC(C)(C)C)nc2OC(C)(C)C)c1`: “inactive”.

Consider `CCOCc1nnc(NC(=O)CCC2CCCCC2)s1`, for which the activation (ratio percentage) result is “inactive”. As for `Cc1nonc1C1CCCN1Cc1nc(-c2ccc(F)cc2F)oc1C` (centres undefined), the activation (ratio percentage) result was “inactive”. On to `Cc1cccc(NC(=O)C(C)N2C(=O)C3C4CC(C(Br)C4Br)C3C2=O)c1` (centres undefined), for which the activation (ratio percentage) was 11.6% (active). On to `Cc1ccc(N/C(N)=N/c2nc(C(F)(F)F)cc(C(F)(F)F)n2)cc1`, for which the activation (ratio percentage) entry is “inactive”.

Consider `Cc1ccc2c(c1)c1ncnc(N3CCc4ccccc4C3)c1n2C`, for which the activation (ratio percentage) entry was “inactive”. As to `Fc1cccc(Cl)c1COc1ccc(-c2nnco2)cc1`, the activation (ratio percentage) entry was “inactive”. Turning to `COc1cc(C)c(C)cc1S(=O)(=O)N1CCCc2ccccc21`, the activation (ratio percentage) is 12.4% (active). The value for `O=C(c1cccc(S(=O)(=O)Nc2ccccc2Cl)c1)N1CCN(C(=O)c2ccco2)CC1` was “inactive”.

Consider `COc1ccc(-c2cc(C(F)(F)F)nc(S(C)(=O)=O)n2)cc1OC`, for which the activation (ratio percentage) result was “inactive”.

On to `Nc1cc(OC(=O)c2ccccc2Br)nn1S(=O)(=O)c1ccccc1`, for which the activation (ratio percentage) result is “inactive”. For `CCOc1ccc(C2=CC(c3ccccc3)n3ncnc3N2)cc1` (centres undefined), the activation (ratio percentage) entry was “inactive”. Take `O=C(c1ccc(OC2CCN(C(=O)c3cccnc3)CC2)cc1)N1CCCCCC1`: the activation (ratio percentage) entry was “inactive”. `CCOc1ccc2nc(/N=C/c3nc(-c4ccccc4)oc3O)sc2c1`: the activation (ratio percentage) entry was “inactive”. In the case of `O=C1C(Cc2ccc(O)cc2)NC(=S)N1Cc1ccccc1` (centres undefined), the activation (ratio percentage) entry was “inactive”.

For the molecule `COc1ccc(Nc2nnc(C)c3ccccc23)cc1`, the activation (ratio percentage) entry was “inactive”. Turning to `Cc1ccc(S(=O)(=O)N(C)c2nc3ccccc3n3c(C(C)C)nnc23)cc1`, the activation (ratio percentage) is 27.8% (active). As to `CCN(c1cccc(C)c1)S(=O)(=O)c1ccc(-c2coc(C)n2)cc1`, the activation (ratio percentage) entry was “inactive”. For the molecule `CCOC(=O)N1CCN(C(=O)COCc2cc(-c3ccc4c(c3)OCO4)on2)CC1`, the activation (ratio percentage) result was “inactive”. Turning to `COc1ccc(C2SCCN2S(=O)(=O)c2ccccc2)cc1OC` (centres undefined), the activation (ratio percentage) entry is “inactive”. For the molecule `COc1ccc(NC(=O)c2cc(-c3ccc(C)o3)nc3ccccc23)cc1`, the activation (ratio percentage) entry is “inactive”.

For `Cc1ccnc(NC(=O)C(C)N2C(=O)c3ccccc3C2=O)c1` (centres undefined), the activation (ratio percentage) result was “inactive”. Take `O=C(Oc1ccc(C(=S)N2CCOCC2)cc1)c1ccc(F)cc1`: the activation (ratio percentage) entry is “inactive”. Next, `Cc1cccc(Cn2cnc3c(N)c(C)c(C)cc32)c1`: “inactive”.

In the case of `CC1(C)CC2CC(C)(CN2c2ncnc3ccc(Br)cc23)C1` (centres undefined), the activation (ratio percentage) is 29.4% (active).

For `Brc1ccccc1C1Nc2cccc3cccc(c23)N1`, the activation (ratio percentage) entry was “inactive”.

For `COC(=O)Cc1cc(=O)n(-c2nc3ccccc3s2)[nH]1`, the activation (ratio percentage) entry is “inactive”. Regarding `OCCn1c(-c2ccccc2)csc1=Nc1ccccc1`, the activation (ratio percentage) entry was “inactive”.

For `CCOc1ccc(NC(=O)N2CC=C(n3c(=O)[nH]c4ccccc43)CC2)cc1`, the activation (ratio percentage) result is “inactive”. The value for `COc1ccc(Cc2nc(-c3ccccn3)no2)cc1OC` was “inactive”.

Regarding `COc1ccc(OC)c(Nc2nc3ccccc3n3cnnc23)c1`, the activation (ratio percentage) result is “inactive”. Turning to `O=C(Nc1ccccc1N1CCCCC1)c1ccc2nccnc2c1`, the activation (ratio percentage) was 11.5% (active). With `Cc1nn(C(=O)c2ccoc2C)c(N)c1-c1ccccc1`, the activation (ratio percentage) entry is “inactive”.

Consider `O=C(Nc1nc2c(F)cc(F)cc2s1)C1COc2ccccc2O1` (centres undefined), for which the activation (ratio percentage) result was “inactive”. For the molecule `Cc1nc2ccccc2cc1OCc1ccc(F)cc1`, the activation (ratio percentage) entry is “inactive”. Take `Cc1cc2ncn(CCCCOc3ccccc3)c2cc1C`: the activation (ratio percentage) result is “inactive”. Next, `COC(=O)c1c(NC(=O)CN(c2ccc(C)c(C)c2)S(C)(=O)=O)sc2c1CCCC2`: “inactive”; `Cc1ccc(OC(=O)c2cc3ccccc3o2)cc1`: “inactive”.

Take `Cc1occc1C(=O)Nc1nnc(-c2ccncc2)s1`: the activation (ratio percentage) entry was “inactive”.

As for `CCC(C)Sc1nc(C)nc2c1c(=O)n(C)c(=O)n2C` (centres undefined), the activation (ratio percentage) result was “inactive”.

Consider `COc1ccc(C(=O)NC(=S)NC2CCCCC2)cc1`, for which the activation (ratio percentage) result is “inactive”. Regarding `CCc1ccc(N(CC(=O)Nc2sc3c(c2C(=O)OC)CCCC3)S(C)(=O)=O)cc1`, the activation (ratio percentage) entry is “inactive”. Regarding `Cc1ccc2nc(Nc3ccccc3)cc(C)c2c1`, the activation (ratio percentage) entry is “inactive”. Regarding `Cc1ccc2c(C)c(C(=O)N(C)CCC3CCCCO3)oc2c1C` (centres undefined), the activation (ratio percentage) entry is “inactive”. On to `O=C(Nc1cccc(Cl)c1)c1cncn1-c1ccc(F)cc1`, for which the activation (ratio percentage) result is “inactive”.

As to `COc1cc(C(F)(F)F)nc2c(Br)c(C(C)(C)C)nn12`, the activation (ratio percentage) entry was “inactive”.

As to `O=C(COC(=O)c1ccc(NS(=O)(=O)c2cccs2)cc1O)Nc1ccc(F)cc1`, the activation (ratio percentage) entry was “inactive”.

Regarding `Nc1ccc(Oc2ccc(Cl)cc2)cc1`, the activation (ratio percentage) entry was “inactive”. With `O=C(Nc1ccccc1N1CCOCC1)c1csc2c1CCCC2`, the activation (ratio percentage) entry was “inactive”. In the case of `CC(=O)N1c2ccc(S(=O)(=O)N3CCCC(C(=O)Nc4cccc(Cl)c4)C3)cc2CC1C` (centres undefined), the activation (ratio percentage) entry was “inactive”.

For the molecule `CN1/C(=C\C=C2\N=C(c3ccc(F)cc3)OC2=O)C(C)(C)c2ccccc21`, the activation (ratio percentage) result was “inactive”.

The values are drawn from PubChem BioAssay AID602413 (Johns Hopkins Ion Channel Center, 2012).
